In PubChem BioAssay (NCATS):
Inconclusive results are not listed. Calls of active or inactive are those of the source. The call rests on the fitted dose curve; in most records, active means well fitted curve in the direction sought with a large enough effect; inconclusive means small, poorly fitted or top-dose-only effect, or another doubt; inactive means no such curve, though single readings can be large; an effect the other way counts as inactive or inconclusive. Numbered stars: 1 amine (or outer) side, 2 acyl side, 3 side chain; on linkers, the order of the positions; unused ones are H or OH. Bridge positions count the residues as written; N and C are the ends. Square brackets hold non-standard residues; d marks the D form. Peptide text beside a SMILES is read from it. ξ: configuration not given here. Phe(3R-OH) = O=C([C@@H](N[*:1])[C@H](O[*:3])c1ccccc1)[*:2]; NMeTrp(4-OMe) = CN[C@@H](Cc1c[nH]c2cccc(OC)c12)C(=O)O; ξThr(3R)(O-yl) = C[C@@H](O[*:3])C(N[*:1])C(=O)[*:2]; NMeThr(3ξ) = CN[C@H](C(=O)O)C(C)O; NMeL = CN[C@@H](CC(C)C)C(=O)O; NMeV = CN[C@H](C(=O)O)C(C)C; ξIle = CC[C@H](C)C(N)C(=O)O; ξV = CC(C)C(N)C(=O)O

Tests used:
[1] = qHTS for ATAD5 Antagonist screened against the NCATS CANVASS Library (AID 1347370);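 further: HEK293T cells carrying an ATAD5 luciferase reporter co-treated with 10 µM 5-fluorouridine; series mostly up to about 46 µM; nearly all actives have a fitted effect of over 65% in size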
Procedure, shortened: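 HEK293T cells with a stably integrated ATAD5-controlled luciferase reporter were exposed to compounds (11-pt) alongside 10 uM 5-fluorouridine as ATAD5 stabilizer for 16hr at 37C. Viability was read by CellTiter-Fluor fluorescence, then ATAD5 by luminescence.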

[2] = J3T Cancer Cell Toxicity qHTS against the NCATS CANVASS Library (AID 1347371);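 further: J3T is a canine glioma cancer cell line seeded at 500 cells per well; series mostly up to about 46 µM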
Procedure, shortened: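 J3T dog glioma cells (500 cells/well) were exposed to compounds in an 11-point series for 72 hr at 37C, 5% CO2. Cytotoxicity was read as ATP content by CellTiterGlo luminescence.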

[3] = biological target: Nuclear receptor subfamily 1 group I member 3 (Homo sapiens) (UniProt Q14994); assay: qHTS for Constitutive Androstane Receptor (CAR) Agonist screened against the NCATS CANVASS Library (AID 1347373);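 further: every well also contained 1.5 µM PK11195 alongside the test compound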
Chain of Nuclear receptor subfamily 1 group I member 3 (Homo sapiens) (Q14994 whole entry, looked up): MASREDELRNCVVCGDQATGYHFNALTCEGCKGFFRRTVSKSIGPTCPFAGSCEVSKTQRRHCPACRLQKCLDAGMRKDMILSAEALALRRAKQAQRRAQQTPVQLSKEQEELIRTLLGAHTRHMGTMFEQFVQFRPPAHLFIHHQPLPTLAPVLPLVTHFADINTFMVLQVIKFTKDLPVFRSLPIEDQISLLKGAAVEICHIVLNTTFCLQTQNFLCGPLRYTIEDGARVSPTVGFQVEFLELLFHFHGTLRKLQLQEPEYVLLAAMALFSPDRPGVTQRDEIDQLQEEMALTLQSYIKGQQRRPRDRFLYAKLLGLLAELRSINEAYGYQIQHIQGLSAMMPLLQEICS
Procedure, shortened: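 HepG2 cells stably expressing hCAR and a CYP2B6-2.2kb luciferase reporter were treated for 24hr at 37C with compounds (11-point qHTS) in the presence of 1.5uM PK11195. Reporter activation was read by ONE-Glo luminescence.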

[4] = qHTS for Hypoxia signaling pathway (HIF-1) antagonists against the NCATS CANVASS Library (AID 1347374);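 further: HRE-bla ME-180 cells stimulated with cobalt chloride to stabilize HIF-1alpha; series mostly up to about 38 µM; nearly all actives have a fitted effect of over 60% in size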
Procedure, shortened: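 HRE-bla ME-180 cells (2,000/well, 0.5% dialyzed FBS) were pre-incubated 5 h, then given an 11-point compound series plus CoCl2 (60 uM solution as added) for 17 h at 37C. CCF4 β-lactamase read (ex 405, em 460/530 nm) after 2 h at RT.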

[5] = qHTS for Hypoxia signaling pathway (HIF-1) agonists against the NCATS CANVASS Library (AID 1347375)
Procedure, shortened: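 HRE-bla ME-180 cells (beta-lactamase reporter under hypoxia responsive element) in 0.5% dialyzed FBS medium, 5 h at 37C, then compound 17 h, 11-point qHTS series. CCF4-AM FRET substrate 2 h RT; 460/530 nm emission read.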

[6] = DH5-alpha competent E. coli microbial cell viability qHTS against the NCATS CANVASS Library (AID 1347377); settings: outcome: dose series up to 46.1 µM unless noted
Procedure, shortened: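 DH5-alpha E. coli suspension (0.9 OD culture diluted to 0.2 OD) exposed to compounds in an 11-point series, overnight at 37C, 5% CO2. Viability read as ATP by BacTiter-Glo luminescence after 20 min at room temperature.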

[7] = qHTS for H2AX Agonists against the NCATS CANVASS Library (AID 1347378)
Procedure, shortened: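 CHO-K1 cells were plated overnight at 37C, then exposed to compounds (concentration series, 0.76% DMSO final) for 3 hr at 37C. Lysates received Eu-cryptate anti-pH2AX (S139) and d2 anti-H2AX antibodies; after 24 hr at room temperature, TR-FRET 665/620 nm ratio was read.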

[8] = qHTS for Inflammasome Signaling Inhibitors: IL-1-beta AlphaLISA screen against the NCATS CANVASS Library (AID 1347379);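 further: human THP-1 cells primed with LPS then triggered with ATP; secreted IL-1B measured as AlphaLISA emission at 615 nm; lower signal means less IL-1B release which is the wanted effect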
Procedure, shortened: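 Human THP-1 cells were pretreated 1 hr at 37 °C with compounds (up to 57.5 uM final), then stimulated with LPS (250 ng/mL final) and ATP (1.25 mM final). Secreted IL-1B was read by AlphaLISA after 16 hr.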

[9] = qHTS for Antimalaria activity screened against the NCATS CANVASS Library (AID 1347380); further: potency means the concentration at half of the fitted maximal effect; nearly all actives have a fitted effect of over 40% in size
Procedure, shortened: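 P. falciparum Dd2-infected RBCs (2.5% hematocrit final, 0.3% parasitemia) in Albumax II RPMI were exposed to compounds in an 11-point qHTS series for 72 h at 37C under 5% O2/5% CO2, then lysed with SYBR Green.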

[10] = Inflammasome Signaling qHTS Counterscreen: IL-1-beta AlphaLISA counterscreen against the NCATS CANVASS Library (AID 1347381);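 further: cell-free check with purified IL-1β in medium and no THP-1 cells; series mostly up to about 57 µM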
Procedure, shortened: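 To flag interference with the AlphaLISA read-out, a known amount of purified IL-1-beta (4 pg) replaced cell supernatant. Detection used anti-IL-1-beta acceptor beads, biotinylated antibody and streptavidin donor beads at room temperature.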

[11] = qHTS for Activators of p53 Stress Response Pathway screened against the NCATS CANVASS Library (AID 1347388)
Procedure, shortened: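 Beta-lactamase reporter driven by p53 response elements in HCT-116 cells, read as the 460 nm/530 nm emission ratio after CCF4 loading, following 16 h of exposure to an 11-point series. Cell viability was measured in the same wells by CellTiter-Glo luminescence.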

[12] = qHTS assay for small molecule disruptors of mitochondrial membrane potential screened against the NCATS CANVASS Library (AID 1347389); further: series mostly up to about 46 µM; nearly all actives have a fitted effect of over 60% in size
Procedure, shortened: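 HepG2 cells (2,000/well) were plated overnight at 37C, exposed to compound for 1 hr at 37C/5% CO2, then loaded with Mito-MPS dye for 30 min. Depolarization was read as a drop in red (590 nm) to green (535 nm) fluorescence ratio.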

[13] = Secretion counterscreen for inhibitors of the SERCaMP assay screened against the NCATS CANVASS Library (AID 1347390);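 further: light from luciferase secreted into medium read as a measure of general secretion; series mostly up to about 77 µM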
Procedure, shortened: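 SH-SY5Y cells expressing constitutively secreted GLuc, 1000 cells/well, attached 4 h at 37C, then exposed to compounds (0.001 - 77 uM, 11-pnt series) for 20 h. Coelenterazine added; luminescence read to flag secretory-pathway interferers.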

[14] = qHTS for activators of Nrf2/ARE signaling pathway screened against the NCATS CANVASS Library (AID 1347391); further: nearly all actives have a fitted effect of over 60% in size
Procedure, shortened: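 ARE-bla HepG2 beta-lactamase reporter cells, 2000 cells/well, were preincubated 5 h, then exposed to compounds (11-point series) for 16 h at 37C. CCF4 fluorescence (ex 405, em 460/530 nm) after 2 h at room temperature.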

[15] = qHTS for inhibitors of ER calcium dysfunction: SERCaMP assay screened against the NCATS CANVASS Library (AID 1347393); further: potency means the concentration at half of the fitted maximal effect; nearly all actives have a fitted effect of over 40% in size
Procedure, shortened: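 Thapsigargin-induced ER calcium depletion drives GLuc-SERCaMP secretion from SH-SY5Y cells; compounds given 16 h beforehand were scored by lowered coelenterazine luminescence after 4 h challenge.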

[16] = Vero-766 cells viability qHTS against the NCATS CANVASS Library: Counterscreen for Zika virus inhibition assay (AID 1347394); further: series mostly up to about 46 µM; nearly all actives have a fitted effect of over 60% in size
Procedure, shortened: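 Uninfected Vero 766 (African green monkey) cells, 1000/well, attached overnight, then exposed 72 h at 37C to compounds (11-point qHTS). Viability read by CellTiter-Glo luminescence; media-only wells served as 100% inhibition.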

[17] = qHTS for inhibitors of Wild type Zika virus screened against the NCATS CANVASS Library (AID 1347396);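 further: ATP luminescence of surviving cells so rescue from viral cell killing; series mostly up to about 46 µM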
Procedure, shortened: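 Using ATP-based luminescence (CellTiter Glo), this screen scores rescue of Vero 766 cells from wild-type Zika killing at 72 h post-infection. Compounds are tested in a concentration series.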

[18] = Viability qHTS for inhibitors of the SERCaMP assay screened against the NCATS CANVASS Library (AID 1347400); further: series mostly up to about 92 µM; nearly all actives have a fitted effect of over 70% in size
Procedure, shortened: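 SH-SY5Y-GLuc SERCaMP MJH297-derived cells (1000 cells/well) were pre-incubated 4 h at 37C, then exposed to compounds for 48 h. Viability was read as CellTiter-Glo luminescence; bortezomib served as positive control.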

[19] = Redox Reaction Profiling qHTS: Assay Interference Panel against the NCATS CANVASS Library (AID 1347401)
Procedure, shortened: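 Cell-free redox surrogate: 5 uM resazurin + 200 uM DTT, 50 mM HEPES pH 7.3/50 mM NaCl; cpds pinned, 11-pt qHTS; Ex525/Em598 read t0 and t=15 min, dark.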

Measured: Potency

CC[C@H](C)C(NC(=O)[C@@H](NC)C(C)C)C(=O)NC1C(=O)N(C)[C@@H](C(C)O)C(=O)N[C@@H](C(C)C)C(=O)N(C)[C@@H](CC(C)C)C(=O)NC(C(C)C)C(=O)N(C)[C@@H](C(C)C)C(=O)N(C)[C@@H](Cc2c[nH]c3cccc(OC)c23)C(=O)N[C@@H](C(C)C)C(=O)N[C@@H]([C@H](O)c2ccccc2)C(=O)N[C@@H](C(C)C)C(=O)O[C@@H]1C (stereo partly drawn) (H-[NMeV][ξIle][ξThr(3R)(O-yl)][NMeThr(3ξ)]V[NMeL][ξV][NMeV][NMeTrp(4-OMe)]V[Phe(3R-OH)]V; ester 3-C)
active: [9] 3.75 µM | [15] 27.2 µM
inactive: all other assays above
